Screening results (PubChem BioAssay)
Most compounds without a hit are left out; they make up all but 3.4% or so of the library.
ADAM10 inh: inhibitors of human ADAM10; AID 720582; inhibition, % at 7 µM; O14672; recombinant ADAM10, EDANS/DABCYL FRET peptide cleavage, 3 h; actives 0.62% (n = 370,000);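 active means inhibition above a per-campaign cutoff equal to the mean of compounds falling between control-based bounds plus 3 SD, cut at about 20% in these data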
KLK7 zymogen act: proKLK7 (human) activation, primary screen | P49862 | purified proKLK7, EDANS-DABCYL substrate fluorescence; 100% is mature enzyme control, 0% vehicle | activation, % at 7 µM | actives 0.9% (n = 370,000);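 active means activation above the mean of all tested compounds plus 3 SD, computed per campaign excluding outliers beyond control limits, cut at about 13% in these data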
ADAM17 inh: inhibits human ADAM17 | recombinant ADAM17, EDANS/DABCYL FRET peptide cleavage | inhibition, % at 6.95 µM | actives 0.83% (n = 370,000);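 active means inhibition above the mean of compounds lying between control limits plus 3 SD, set per campaign, cut at about 8.5% in these data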
sPLA2-III inh: Blocks human group III sPLA2 activity | Q9NZ20 | QFRET BODIPY PC-A2 liposome hydrolysis, fluorescence | inhibition, % at 12.2 µM | actives 0.56% (n = 370,000);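 active means inhibition above mean plus 3 SD of compounds lying within the high and low control bounds, cut at about 19% in these data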
NRP1-CendR mod: modulators of CendR peptide binding to human neuropilin-1; inhibition, % at 25 µM; FAM-RPARPAR peptide binding to NRP-1, fluorescence polarization; actives 0.85% (n = 360,000); O14786;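 active means inhibition or corrected inhibition above about 18%, plus a signal ratio from 0.5 to 1.5, limit read from the data, passing the limit was not always enough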
Target sequence (O14786 whole entry, looked up): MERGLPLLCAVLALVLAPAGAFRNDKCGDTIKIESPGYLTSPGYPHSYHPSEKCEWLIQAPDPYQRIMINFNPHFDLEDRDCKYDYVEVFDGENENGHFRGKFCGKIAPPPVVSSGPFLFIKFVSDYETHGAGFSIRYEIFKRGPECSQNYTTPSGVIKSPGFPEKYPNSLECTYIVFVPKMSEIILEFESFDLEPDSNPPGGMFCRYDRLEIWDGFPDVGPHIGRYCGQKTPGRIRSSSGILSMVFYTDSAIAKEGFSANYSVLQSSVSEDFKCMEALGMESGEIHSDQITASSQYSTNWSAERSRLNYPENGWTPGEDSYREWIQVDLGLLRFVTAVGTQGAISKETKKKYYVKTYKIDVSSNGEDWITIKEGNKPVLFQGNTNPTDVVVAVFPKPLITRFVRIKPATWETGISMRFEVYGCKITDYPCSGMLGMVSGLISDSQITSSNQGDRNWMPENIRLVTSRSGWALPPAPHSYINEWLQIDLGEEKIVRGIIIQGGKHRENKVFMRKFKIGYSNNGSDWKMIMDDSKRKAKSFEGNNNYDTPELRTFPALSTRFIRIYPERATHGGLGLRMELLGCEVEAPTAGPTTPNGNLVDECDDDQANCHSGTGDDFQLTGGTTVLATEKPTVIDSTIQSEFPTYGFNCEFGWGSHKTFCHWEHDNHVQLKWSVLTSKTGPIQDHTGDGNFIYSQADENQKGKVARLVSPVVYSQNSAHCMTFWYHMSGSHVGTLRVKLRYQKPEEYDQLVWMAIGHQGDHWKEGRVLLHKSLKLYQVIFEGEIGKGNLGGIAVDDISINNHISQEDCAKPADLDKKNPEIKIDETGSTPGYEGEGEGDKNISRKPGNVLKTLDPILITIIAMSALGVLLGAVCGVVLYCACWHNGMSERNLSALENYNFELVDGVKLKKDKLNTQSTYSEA
KLK7 act conf: confirmation of human kallikrein-7 zymogen activators; shares compounds with KLK7 zymogen act; purified proKLK7, EDANS-DABCYL substrate fluorescence; scaled: vehicle 0, mature enzyme 100; activation, % at 7 µM; actives 68% (n = 3,200); AID 686949;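 active means activation, as change over the incubation, above the mean of all tested compounds plus 3 SD, cut at about 13% in these data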
EDANS interfere: counter-screen for kallikrein-7 activators: EDANS-DABCYL optical interference; shares compounds with KLK7 zymogen act; EDANS-DABCYL substrate fluorescence interference, no enzyme, 4 h; solvent 0%, active enzyme control 100%; activation, % at 7 µM; actives 80% (n = 3,200);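 active means activation above the all-compound mean plus 3 SD, ignoring values outside control-based bounds, cut at about 4.8% in these data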;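 further: value is the 4 h activation minus the activation read at time zero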
EDANS interf: optically interferes with EDANS-DABCYL fluorescence, kallikrein-7 activator counter-screen; shares compounds with KLK7 zymogen act; EDANS-DABCYL peptide fluorescence interference, no enzyme; EC50, µM; actives 20% (n = 250);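 active means compounds that raise the fluorescence signal in this interference counterscreen, with EC50 at or below 10 µM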;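 further: intact quenched peptide substrate alone read at 355 nm excitation and 520 nm emission; signal is fluorescence gain from T0 to T4 after four hours at room temperature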
Hits are given with their value; – = inactive; · = no result shown.

SMILES	ADAM10 inh	KLK7 zymogen act	ADAM17 inh	sPLA2-III inh	NRP1-CendR mod	KLK7 act conf	EDANS interfere	others
CC1CN(Cc2cc(=O)oc3cc(O)c(Cl)cc23)CC(C)O1 (stereo not given)	–	87.4	–	–	–	73.4	69.5
N#CCSc1nc2c(cc1C#N)CCCCCC2	–	15	–	–	–	34	33
COCCNC(=O)Cc1c(C)c2c(cc(C)c3c(C)coc32)oc1=O	–	16	–	–	–	–	–
COc1ccc(CCN2C(=O)c3ccccc3NC2c2cc(Cl)c(O)c(OC)c2)cc1 (stereo not given)	–	–	–	–	–	·	·
Nc1ccc(-c2nc3c(Cl)cc(N)cc3[nH]2)cc1	–	41.8	–	–	–	79.0	68.7
CCCC(=O)Nc1ccc(-c2cn3cccnc3n2)cc1	–	57.7	–	–	–	67.1	62.6
CCCCNC(=O)C[C@@H]1C(=O)N(Cc2ccc(OC)cc2)C2=CCN(C(=O)OC(C)(C)C)C[C@]21C(=O)OCC	–	–	–	–	·	·	·
CCN1C(=O)c2cccc3c(S(=O)(=O)NCC4CCCO4)ccc1c23 (stereo not given)	–	57	–	–	–	71	66
CCOC(=O)Cn1c(C(F)(F)F)nc2nc(Cl)c(Cl)nc21	–	34	–	–	–	–	7.1
COCCNC(=S)N(C)[C@H]1C[C@H]2c3[nH]c4c(-c5ccc6c(c5)OCO6)cccc4c3CCN2C[C@H]1[C@H](C)O	–	–	–	–	·	·	·
COc1ccc(C(=O)n2cc(C(=O)c3cc(C)ccc3O)cn2)cc1OC	–	21.5	–	–	–	55.5	49.2
O=C(c1ccccc1Cl)N1CCSCCS1(=O)=O	–	–	–	–	·	·	·
Cc1cc(=O)oc2c3c(cc(OCC(=O)NC4CC4)c12)OC(C)(C)CC3	–	15	–	–	–	22	27
COC(=O)[C@H](C(C)C)N(Cc1cn(Cc2ccccc2)nn1)S(=O)(=O)c1ccccc1Br	–	–	–	–	·	·	·
CCc1nn(CC(=O)NCCN2CCOCC2)c(=O)c2cc3c(OC)cccc3n12	–	27	–	–	–	19	28
Cn1c(=O)c2[nH]c(CCNC(=O)c3ccccc3)nc2n(C)c1=O	–	–	–	–	18	·	·
COCCSc1ncccc1-c1nc2ccccc2[nH]1	–	–	–	–	·	·	·
Nc1[nH]c(C(=O)c2ccccc2)c(-c2ccc(Br)cc2)c1C(=O)NCCCN1CCOCC1	–	·	–	–	·	·	·
COc1ccc2ccccc2c1/C=N/NC(=O)c1nnn(-c2nonc2N)c1C(C)C	–	40.1	–	–	–	–	–
Nc1ccc2c(c1)[nH]c(=O)c1cc(N)ccc12	–	99	–	–	–	61	71
COc1cc(/C=C/C(=O)Nc2nc3ccc(S(=O)(=O)NC(C)C)cc3s2)cc(OC)c1OC	–	15	–	–	–	59	63
C[C@@H]1CCN(C2CC2)S(=O)(=O)c2ccc(N3CC[C@H](N(C)C)C3)cc2O1	–	–	–	–	·	·	·
COC(=O)c1cc2c(c3c4cc(F)ccc4n(S(=O)(=O)c4ccc(C)cc4)c13)C(=O)N(c1ccc(OC)cc1)C2	–	–	–	–	·	·	·
CC(=O)Oc1ccc2cc(-c3nc4ccccc4n3C)c(=O)oc2c1	–	39	–	–	–	76	80
CCCCNC(=O)OCCCN1CCC2(CCC(c3ccccc3)CC2)C1=O (stereo not given)	–	–	–	–	·	·	·
SMILES	ADAM10 inh	KLK7 zymogen act	ADAM17 inh	sPLA2-III inh	NRP1-CendR mod	KLK7 act conf	EDANS interfere	others
CCOC(=O)[C@@]12CN(C(=O)OC(C)(C)C)CC=C1N(Cc1ccc(OC)cc1)C(=O)[C@H]2CC(=O)NCC1CCCCC1	–	–	–	–	·	·	·
COc1ccc(C(=O)N[C@H]2CC[C@@]34CCCN3C(=O)CCC[C@H]4[C@H]2C)cc1	–	·	–	–	·	·	·
CCCCCn1nnnc1C1(C)CCSCC(=O)N1Cc1ccco1 (stereo not given)	–	–	–	–	·	·	·
COc1ccc(-c2noc(C3CCCN(C(=O)Nc4ccc5c(c4)OCO5)C3)n2)cc1 (stereo not given)	–	–	–	–	·	·	·
COc1ccc(C2CCC3(CCC(=O)N3CCOC(=O)NCc3ccc(Cl)cc3)CC2)cc1 (stereo not given)	–	–	–	–	·	·	·
COC(=O)[C@@H]1[C@H](O[Si](C)(C)C(C)(C)C)[C@H]2O[C@H]2C[C@H]1S(=O)(=O)c1ccccc1	–	·	–	–	·	·	·
CCOC(=O)[C@@]12CN(C(=O)OC(C)(C)C)CC=C1N(Cc1ccc(OC)cc1)C(=O)[C@H]2CC(=O)NCCC(C)C	–	–	–	–	·	·	·
O=c1[nH]c2ccccc2nc1-c1cccs1	–	32	–	–	–	32	43
CCOC(=O)N1CCN(C(=O)C[C@H]2C[C@@]3(C(=O)OC)C(=C[C@H](C(C)(C)C)O[C@@H]3C)N(Cc3ccccc3)C2=O)CC1	–	–	–	–	·	·	·
Cc1ccc2[nH]c(-c3cccc(F)c3)cc(=O)c2c1	–	–	–	–	–	·	·
CCCn1c(-c2cccs2)nc2nc3ccccc3nc21	–	41.5	–	–	–	–	–
CC(=O)Nc1cc2c(ccc3ccccc32)oc1=O	–	23.2	–	–	–	47.8	56.6
COc1cc(OC)c2c(C)cc(=O)oc2c1	–	32	–	–	–	38	48
Cc1cc(=O)oc2c3c(cc(OCC(=O)NCC(=O)O)c12)OC(C)(C)CC3	–	43	–	–	–	66	79
CCOC(=O)N1CCN(C(=O)c2ccc(N(Cc3ccc(Cl)cc3)S(C)(=O)=O)cc2)CC1	–	–	–	–	–	·	·
Cc1c2ccccc2nc2c(F)c(NCCO)c(F)c(F)c12	–	–	–	–	–	·	·
COCCn1c(-c2ccco2)nc2nc3ccccc3nc21	–	42.6	–	–	–	62.3	82.0
NC(=O)c1ccccc1NC(=O)c1ccc2ccccc2c1	–	14.9	–	–	–	–	–
O=S(=O)(c1ccccc1)N1CCN=C1SCc1ccc(Cl)c(Cl)c1	–	–	–	–	–	·	·
COC(=O)[C@]12C[C@H](CC(=O)N3CCC(c4ccccc4)CC3)C(=O)N(Cc3ccc(Cl)cc3Cl)C1=C[C@H](C(C)C)O[C@@H]2C1CC1	–	–	–	–	·	·	·
CCOCCC(=O)Nc1ccc2c(c1)c(=O)n(C)n2Cc1cccc(C(F)(F)F)c1	–	15.7	–	–	–	–	9.7
